Drawing on PubChem BioAssay (NCI), this text covers growth for 39 compounds.

This is part of a sample that, as a whole, favours compounds with a hit. Of some 83,000 tested, about 20% had one in any assay.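 Cell lines were cultured in 96-well plates, exposed to a single compound concentration, and assessed for percent growth 48 hours later.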 Calls of active or inactive are those of the source. How the source made its calls: active means growth percent below 10; inactive means the rest.

The test system of the first assay is NCI/ADR-RES ovarian. Nature of the assay: NCI-60 one-dose screen, 48 h (100 = growth as untreated, 0 = no growth, -100 = all killed). The note with it: 10 µM unless noted.
For the compound `CSc1nc(N)n2nccc2n1`, the growth was 105% (inactive).

For the compound `Cc1nnc(-c2cc3c(ccc4ccccc43)oc2=O)c2cn(-c3ccc(Cl)cc3)nc12`, the growth was 96.3% (inactive).

Regarding `COc1ccc(CNCCCN2C(=O)c3ccc4c5c(ccc(c35)C2=O)C(=O)N(CCCNCc2ccc(OC)c(OC)c2OC)C4=O)c(OC)c1OC`, the growth is -36.5% (active).

As to `CCCCCCCCCCCCOC(=N)N(C)C`, the growth is 102% (inactive).

Consider `COCC(=O)NNc1[nH]c(-c2ccc(OC)cc2)cc1C#N`, for which the growth was 106% (inactive).

For the compound `c1cc(C2CCCCC2)ccc1OCCCCCCN1CCNCC1`, the growth is 54.1% (inactive).

`O=C(CCCC(=O)Nc1ccc(Cn2nnc3cc(Cl)c(Cl)cc32)cc1)Nc1ccc(CN2N=NC3C=C(Cl)C(Cl)=CC32)cc1` (stereo not drawn): the growth was 83.1% (inactive).

Take `COc1cc(N)c2nccc(C)c2c1OC`: the growth is 131% (inactive).

Regarding `COc1ccc(Cn2cc3c(c2)-c2oncc2CC3)cc1OC`, the growth is 1.63% (active).

`Brc1c(-c2ccncc2)nc2n1CCS2`: the growth is 107% (inactive).

Consider `CCc1c(C)c2ccc(OCC(=O)N=Nc3c(O)[nH]c4ccccc34)c(C)c2oc1=O`, for which the growth is 47.7% (inactive).

Regarding `Nc1ccc(N=Nc2ccccc2)c2cc(S(=O)(=O)O)ccc12`, the growth is 101% (inactive).

With `CC(C)CSc1nc(-c2ccc(F)cc2)c(C#N)c(N2CCCCC2)n1`, the growth is 88.7% (inactive).

Regarding `Cc1ccc2c(O)c(O)cc(NC(C)CCCN)c2n1` (stereo not drawn), the growth is 91.3% (inactive).

Take `CCn1cnc(C[C@H](NC(=O)[C@@H](NC(=O)Nc2cc(C(F)(F)F)cc(C(F)(F)F)c2)C(C)(C)C)C(=O)OC)c1`: the growth is 7.32% [100 µM] (active).

In the case of `CC(C)OCC1CO1` (stereo not drawn), the growth is 109% (inactive).

Take `COc1ccc(-c2nnc(SCC(=O)Nc3ccc(C(=O)/C=C/c4cc(OC)c(OC)c(OC)c4)cc3)n2-c2ccccc2)cc1OC`: the growth is 46% [100 µM] (inactive).

With `[N-]=[N+]=Nc1ncc(-c2ccc(C(F)(F)F)cc2)c(NC2CCCCCC2)n1`, the growth is 43.7% [100 µM] (inactive).

`CC(C)(C)c1cc(C[P+](c2ccc(Cl)cc2)(c2ccc(Cl)cc2)c2ccc(Cl)cc2)cc(C(C)(C)C)c1O`: the growth is 97.2% (inactive).

As to `O=C(OCC1CC2(Cl)C(Cl)=C(Cl)C1(Cl)C2(Cl)Cl)C1C(C(=O)OCC2CC3(Cl)C(Cl)=C(Cl)C2(Cl)C3(Cl)Cl)C2(Cl)C(Cl)=C(Cl)C1(Cl)C2(Cl)Cl` (stereo not drawn), the growth was 106% (inactive).

As for `O=S(=O)(Cc1cccc2c(CS(=O)(=O)c3ccc(Cl)cc3)cccc12)c1ccc(Cl)cc1`, the growth is 90% (inactive).

As to `O=C(/C=C1\C(=O)N(Cc2ccccc2)c2ccccc21)c1ccc(OCCN2CCCCC2)cc1`, the growth is 65.7% (inactive).

Regarding `CC(C)(C)C(=O)CCCCCCCC/C=C/CCCC(O)c1ccco1` (stereo not drawn), the growth was 108% (inactive).

As to `CC(=O)CCS(=O)c1ccccc1` (stereo not drawn), the growth was 99.1% (inactive).

For `O=P(OCCCl)(OCCCl)C(O)c1ccccc1Cl` (stereo not drawn), the growth is 109% (inactive).

`CC1(C)C(O)NC(Cl)=C(C#N)C1(C#N)C#N` (stereo not drawn): the growth is 103% (inactive).

As for `COc1ccc(C(O)(c2ccccc2)C(C(=O)O)c2ccccc2)cc1` (stereo not drawn), the growth was 108% (inactive).

`O=C(O)CC1Cc2ccccc2C1C(=O)O` (stereo not drawn): the growth is 99.5% (inactive).

`O=c1[nH]c(=S)[nH]c(O)c1/C=C1\C=Nc2ccccc21`: the growth was 87.9% (inactive).

As for `O=C1NCCN1/N=C/c1c(Cl)nc2n1CCS2`, the growth was 114% (inactive).

On to `CCCC(=O)Nc1ccccc1C(=O)O`, for which the growth is 96.3% (inactive).

`CC(C)OC(=O)Nn1cnc2ccccc21`: the growth was 110% (inactive).

Turning to `O=C(NC1CCN(Cc2ccccc2)CC1)c1cc(-c2cccnc2)nc2ccc(Cl)cc12`, the growth was 67% (inactive).

As to `O=S(=O)(O)c1ccc2c(c1)Sc1cc(S(=O)(=O)O)ccc1O2`, the growth is 104% (inactive).

Turning to `CCCCCc1ccnc(CC(=O)c2ccc(OC)cc2)c1`, the growth is 108% (inactive).

As to `COc1ccc(-c2nc(SCC(C)C)nc(Nc3ccc([N+](=O)[O-])cc3)c2C#N)cc1`, the growth is 101% (inactive).

As to `COc1cc2ncnc(Nc3ccc4c(cnn4C(=O)Nc4ccccc4)c3)c2cc1OC`, the growth is 100% (inactive).

In the case of `CCCCCSc1ccc2nc(NC(=O)OCC)sc2c1`, the growth was 11.9% (inactive).

As for `COc1ccc(C2=C/C(=C\c3ccc(Cl)cc3)C(=O)NN2C(=S)NN)cc1`, the growth is 94.5% (inactive).

The next assay deals with T-47D breast. The assay is described as above. The settings on record: 10 µM unless noted.
`CSc1nc(N)n2nccc2n1`: the growth was 102% (inactive).

In the case of `Cc1nnc(-c2cc3c(ccc4ccccc43)oc2=O)c2cn(-c3ccc(Cl)cc3)nc12`, the growth was 76.2% (inactive).

On to `COc1ccc(CNCCCN2C(=O)c3ccc4c5c(ccc(c35)C2=O)C(=O)N(CCCNCc2ccc(OC)c(OC)c2OC)C4=O)c(OC)c1OC`, for which the growth was -40.1% (active).

On to `CCCCCCCCCCCCOC(=N)N(C)C`, for which the growth is 89.9% (inactive).

For the compound `COCC(=O)NNc1[nH]c(-c2ccc(OC)cc2)cc1C#N`, the growth was 106% (inactive).

In the case of `c1cc(C2CCCCC2)ccc1OCCCCCCN1CCNCC1`, the growth was 22.8% (inactive).

As for `O=C(CCCC(=O)Nc1ccc(Cn2nnc3cc(Cl)c(Cl)cc32)cc1)Nc1ccc(CN2N=NC3C=C(Cl)C(Cl)=CC32)cc1` (stereo not drawn), the growth was 49% (inactive).

Consider `COc1cc(N)c2nccc(C)c2c1OC`, for which the growth is 108% (inactive).

With `COc1ccc(Cn2cc3c(c2)-c2oncc2CC3)cc1OC`, the growth is 47.5% (inactive).

On to `Brc1c(-c2ccncc2)nc2n1CCS2`, for which the growth was 100% (inactive).

As to `CCc1c(C)c2ccc(OCC(=O)N=Nc3c(O)[nH]c4ccccc34)c(C)c2oc1=O`, the growth is -53.3% (active).

For `Nc1ccc(N=Nc2ccccc2)c2cc(S(=O)(=O)O)ccc12`, the growth was 97% (inactive).

Regarding `CC(C)CSc1nc(-c2ccc(F)cc2)c(C#N)c(N2CCCCC2)n1`, the growth was 91.2% (inactive).

On to `Cc1ccc2c(O)c(O)cc(NC(C)CCCN)c2n1` (stereo not drawn), for which the growth was 63.3% (inactive).

Take `CCn1cnc(C[C@H](NC(=O)[C@@H](NC(=O)Nc2cc(C(F)(F)F)cc(C(F)(F)F)c2)C(C)(C)C)C(=O)OC)c1`: the growth is -58% [100 µM] (active).

Take `CC(C)OCC1CO1` (stereo not drawn): the growth was 104% (inactive).

Take `COc1ccc(-c2nnc(SCC(=O)Nc3ccc(C(=O)/C=C/c4cc(OC)c(OC)c(OC)c4)cc3)n2-c2ccccc2)cc1OC`: the growth is -43.3% [100 µM] (active).

As for `[N-]=[N+]=Nc1ncc(-c2ccc(C(F)(F)F)cc2)c(NC2CCCCCC2)n1`, the growth was 21.3% [100 µM] (inactive).

With `CC(C)(C)c1cc(C[P+](c2ccc(Cl)cc2)(c2ccc(Cl)cc2)c2ccc(Cl)cc2)cc(C(C)(C)C)c1O`, the growth is 56.1% (inactive).

Regarding `O=C(OCC1CC2(Cl)C(Cl)=C(Cl)C1(Cl)C2(Cl)Cl)C1C(C(=O)OCC2CC3(Cl)C(Cl)=C(Cl)C2(Cl)C3(Cl)Cl)C2(Cl)C(Cl)=C(Cl)C1(Cl)C2(Cl)Cl` (stereo not drawn), the growth was 105% (inactive).

Take `O=S(=O)(Cc1cccc2c(CS(=O)(=O)c3ccc(Cl)cc3)cccc12)c1ccc(Cl)cc1`: the growth was 100% (inactive).

As to `O=C(/C=C1\C(=O)N(Cc2ccccc2)c2ccccc21)c1ccc(OCCN2CCCCC2)cc1`, the growth is -56.3% (active).

On to `CC(C)(C)C(=O)CCCCCCCC/C=C/CCCC(O)c1ccco1` (stereo not drawn), for which the growth was 104% (inactive).

As for `CC(=O)CCS(=O)c1ccccc1` (stereo not drawn), the growth is 100% (inactive).

`O=P(OCCCl)(OCCCl)C(O)c1ccccc1Cl` (stereo not drawn): the growth is 98.2% (inactive).

As for `CC1(C)C(O)NC(Cl)=C(C#N)C1(C#N)C#N` (stereo not drawn), the growth was 106% (inactive).

Turning to `COc1ccc(C(O)(c2ccccc2)C(C(=O)O)c2ccccc2)cc1` (stereo not drawn), the growth was 86% (inactive).

For `O=C(O)CC1Cc2ccccc2C1C(=O)O` (stereo not drawn), the growth is 101% (inactive).

Consider `O=c1[nH]c(=S)[nH]c(O)c1/C=C1\C=Nc2ccccc21`, for which the growth was 98.4% (inactive).

For `O=C1NCCN1/N=C/c1c(Cl)nc2n1CCS2`, the growth is 119% (inactive).

For `CCCC(=O)Nc1ccccc1C(=O)O`, the growth was 117% (inactive).

Take `CC(C)OC(=O)Nn1cnc2ccccc21`: the growth was 114% (inactive).

Regarding `O=C(NC1CCN(Cc2ccccc2)CC1)c1cc(-c2cccnc2)nc2ccc(Cl)cc12`, the growth was 45% (inactive).

As for `O=S(=O)(O)c1ccc2c(c1)Sc1cc(S(=O)(=O)O)ccc1O2`, the growth is 110% (inactive).

Take `CCCCCc1ccnc(CC(=O)c2ccc(OC)cc2)c1`: the growth was 82.3% (inactive).

Turning to `COc1ccc(-c2nc(SCC(C)C)nc(Nc3ccc([N+](=O)[O-])cc3)c2C#N)cc1`, the growth was 92.6% (inactive).

With `COc1cc2ncnc(Nc3ccc4c(cnn4C(=O)Nc4ccccc4)c3)c2cc1OC`, the growth was 77.7% (inactive).

`CCCCCSc1ccc2nc(NC(=O)OCC)sc2c1`: the growth is 29.7% (inactive).

As for `COc1ccc(C2=C/C(=C\c3ccc(Cl)cc3)C(=O)NN2C(=S)NN)cc1`, the growth was 76.6% (inactive).
